Screening data deposited in PubChem by Sanford-Burnham Center for Chemical Genomics.
CRFBP-R2 block = blocks CRF-induced signaling of the CRF-BP/CRF-R2 complex; HEK293 CRF-R2/CRF-BP, CRF-induced calcium fluorescence; inhibition, % at 11.8 µM; 350,000 tested, 0.59% active;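 active = inhibition of the ligand-induced calcium signal above about 50% at the single tested concentration, limit read from the data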
PABP polyA inh = blocks human PABP binding to poly(A) RNA. inhibition, % at 35 µM. AID 2014. 290,000 tested, 1% active. P11940. fluorescence polarization;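 also: calls also rest on retests at 20 µM and on dose response follow-up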
PHOSPHO1 block = inhibitors of human PHOSPHO1 phosphatase | 290,000 tested, 1.1% active | inhibition, % at 13.3 µM | Q8TCT1 | AID 1565 | recombinant PHOSPHO1, absorbance phosphatase assay; in the data active = inhibition above about 60%
Target sequence (Q8TCT1 whole entry, looked up): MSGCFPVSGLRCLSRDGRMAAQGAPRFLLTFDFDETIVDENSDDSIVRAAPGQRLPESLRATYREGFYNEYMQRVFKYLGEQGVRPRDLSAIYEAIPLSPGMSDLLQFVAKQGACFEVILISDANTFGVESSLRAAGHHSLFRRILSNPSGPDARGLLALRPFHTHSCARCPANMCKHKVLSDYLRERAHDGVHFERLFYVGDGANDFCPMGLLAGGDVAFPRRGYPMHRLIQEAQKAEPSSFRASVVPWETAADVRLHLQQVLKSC
eIF4H inh = inhibitors of RNA binding by human eIF4H | inhibition, % at 35 µM | 290,000 tested, 0.94% active | eIF4H fluorescence polarization binding assay | Q15056;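 also: calls also rest on retests at 20 µM and on dose response follow-up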
MLLE-PAM2 inh = inhibitors of microRNA-mediated deadenylation, human PABP1 MLLE binding; P11940; GST-MLLE / FITC-PAM2 fluorescence polarization; inhibition, % at 20 µM; 360,000 tested, 0.36% active; AID 588489; in the data active = inhibition above about 35%, passing the limit was not always enough;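 also: plate controls were DMSO wells with GST-MLLE for no effect and wells lacking GST-MLLE protein for full effect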
* = called active by the depositor; ? = inconclusive; / = no result shown. In the library only some 2.6% were active in any assay of this set; here they are far more common. Unless noted, no rule for the calls is given here.

SMILES	CRFBP-R2 block	PABP polyA inh	PHOSPHO1 block	eIF4H inh	MLLE-PAM2 inh
CC(C)[C@H](NC(=O)N1CCn2c1nc1ccccc12)C(=O)N1CCCCC1	10	8	-25	-2	-3
COCOc1ccc(-c2ncc(OC)nc2NC(=O)c2cc(C)oc2C)cc1	/	/	/	/	-6
CC1=C(C(=O)N(C(C)C)C(C)C)CC(CC(=O)NCCN2CCOCC2)C(=O)N1Cc1ccc(C(C)(C)C)cc1 (stereo not drawn)	/	/	/	/	11
Cc1csc(NC(=O)[C@@H]2CCCN2C(=O)c2cccs2)n1	-20	-21	24	-4	7
COc1ccc(C(=O)Cn2nnc(-c3ccccc3NC(=O)C3CCCCC3)n2)cc1	4	62*	11	23	-40
CC1Nc2ncnc(N3CCc4ccccc4C3)c2N(Cc2ccccc2)C1=O (stereo not drawn)	/	/	/	/	-15
C=C(C)CN(CC)c1nc(N)c(C#N)c(CC#N)c1C#N	0	76*	14	84*	5
COc1ccc(CNC(=O)/C=C/[C@H]2O[C@@H](n3ccc(=O)[nH]c3=O)[C@H](O)[C@@H]2O)cc1	/	/	/	/	4
CCCc1nc2c3ccccc3ccn2c1Cc1ccc(OC)cc1C	/	/	/	/	-80
Cc1ccc2cc(C(c3nnnn3C(C)(C)C)N3CCCCCC3)c(=O)[nH]c2c1 (stereo not drawn)	4	18	102*	6	13
N/C(Cn1cncn1)=N\NC(=O)C(=O)Nc1ccccc1	30	-2	29	-5	1
CCOc1cc(/C=C2\C(=N)N3N=C(C)SC3=NC2=O)ccc1OCCOc1cccc(OC)c1	-12	-4	-29	-3	5
Cc1cc(C)n(C(=O)CCNC(=O)c2ccccc2Br)n1	18	2	-6	-3	10
NS(=O)(=O)c1ccc(Oc2ccc(S(N)(=O)=O)cc2)cc1	10	-4	62*	-7	-8
Cn1nc([N+](=O)[O-])c(C(C#N)c2ccccn2)c(Cl)c1=O (stereo not drawn)	3	?	32	24	2
CC(C)C(NC(=O)c1cccs1)C(=O)NC1=NCCS1 (stereo not drawn)	-5	-6	10	3	42*
CC[C@]12c3[nH]c4cc(-c5ccco5)ccc4c3CCN1C(=O)[C@@H](CC(=O)NCCN1CCOCC1)C[C@@H]2C(=O)N1CCN(C(=O)C2CC2)CC1	7	/	/	/	6
O=C1/C(=C/c2ccco2)SC(=S)N1c1cccnc1	12	84*	61*	92*	-1
Cc1ccc(Cl)cc1N1CCN(C(=O)Cc2c(C(=O)O)[nH]c3ccc(Cl)cc23)CC1	62*	-5	-1	7	0
CC1=C(C(=O)O)CC(S(=O)(=O)O)C1(C)C (stereo not drawn)	14	/	/	/	-11
Cn1nc2c(c1C(=O)O)CCCC2	0	13*	0	102*	-3
N#C/C(=C/C1=C(N2CCOCC2)C(=C/c2ccc(Cl)cc2Cl)/CC1)C(=O)Nc1ccccc1F	-32	/	/	/	-65
O=C(CCc1nnc(CCCCc2ccccc2)o1)NCCc1cccnc1	-13	12	44	2	0
CCOC(=O)c1c(-c2ccc(Cl)cc2)csc1NC(=O)CNCc1ccco1	16	0	20	-4	3
O=C(NNC(=O)C1[C@H]2CCCC[C@@H]12)c1ccc(=O)oc1 (stereo partly drawn)	13	39*	6	?	-21
SMILES	CRFBP-R2 block	PABP polyA inh	PHOSPHO1 block	eIF4H inh	MLLE-PAM2 inh
CCOC(=O)C1CCN(S(=O)(=O)c2cccc(-c3cn4ccccc4n3)c2)CC1	-6	9	84*	6	10
O=C1/C(=C/c2ccc(O)cc2)SC(=S)N1CC1CCCO1 (stereo not drawn)	-37	55*	56	96	-128
C=Cn1cc[n+](CC(=O)c2ccc(Cl)cc2)c1	117*	-7	20	-3	1
CCOc1ccc(NC(=S)NNC(=O)c2ccc(Br)cc2)cc1	-4	21	12	6	26
COC(=O)c1c(C(=O)OC)c2c(-c3ccccc3)cc3cccc1n32	7	/	/	/	-7
C=CC(=O)Oc1ccc(N2Cc3ccccc3C2=O)cc1	97*	/	/	/	14
CCCCC(=O)N(C)c1c(CC)nc2c(OCc3cc(Cl)cc(Cl)c3)cccn12	/	/	/	/	-4
CCc1nc2ccc(C(=O)NCc3cccs3)cn2c1N(CC)Cc1cccc(Br)c1	/	/	/	/	-2
CCOc1ccc(C(=O)NC(C)(C)CC)cc1	-26	69*	16	-4	0
Cc1cccc(NC(=S)N/N=C2/CCCCc3ccccc32)c1	-11	-10	-4	12	34
O=c1[nH]c2ccccc2nc1C(Nc1ccccc1)c1ccccc1 (stereo not drawn)	-19	12	25	-8	-3
CC(=O)c1ccc2c(c1)CC1(C2)Cc2cc3c(cc2C1)C(=O)CC3 (stereo not drawn)	-1	/	/	/	0
COc1ccc(CN2CCC(CO)(CCOc3ccccc3)CC2)cc1C	88*	0	27	10	6
Cc1[nH]c2ccc(F)cc2c(=O)c1SC(F)(F)C(F)C(F)(F)F (stereo not drawn)	36	-8	88*	-2	11
C/C(=N\NS(=O)(=O)c1ccc(C)c([N+](=O)[O-])c1)c1cc2ccccc2o1	34	1	79*	-11	16
O=C(NCC1CC1)c1ccc(-n2ccnc2)c2ccoc12	/	/	/	/	13
COc1ccc(Cl)cc1NC(=O)C(C)NC(c1ccccc1)c1ccccc1 (stereo not drawn)	53*	0	-4	4	-4
O=C(Nc1ccccc1F)NC1CCN(Cc2nnnn2Cc2ccc(F)cc2)CC1	-6	-13	11	6	5
Cn1c(C2CCCN2C(=O)OC(C)(C)C)n[nH]c1=S (stereo not drawn)	-3	-6	97*	-4	6
Cn1nnnc1SCc1nc2scc(-c3ccc(Cl)cc3)c2c(=O)[nH]1	-2	51*	15	59*	-90
COCCNc1nc(-c2ccccc2CO)c2sc(-c3ccccc3)cc2n1	/	/	/	/	30
CC1CCCCC1NC(=O)CCCCCn1c(=S)[nH]c2ccsc2c1=O (stereo not drawn)	93*	-1	34	-8	-6
CC(=O)c1cccc(S(=O)(=O)NC2CCSc3ccccc32)c1 (stereo not drawn)	-2	-3	11	-5	47*
CCOC(=O)C(CCc1ccccn1)c1ccccc1 (stereo not drawn)	-2	/	/	/	-1
